Assay outcomes as filed in PubChem BioAssay.
PMP22 txn: modulators of PMP22 gene transcription in S16 Schwann cells. AID 1508649. Potency, µM (highest dose often 57.5 µM), hits mostly inhibitors. S16 Pmp22-F2sN Schwann cells, FLuc/NLuc coincidence luminescence, 24 h. actives 2% (n = 43,000); active = clear falling dose curves in both reporters; inconclusive = both reporters move, but less clearly or upward; inactive = either reporter flat; the % is the NLuc reporter signal
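Reporter cells (S16 Pmp22-F2sN, 500–1,000 per well) exposed to compounds for 24 h, 37C, 5% CO2; lysis with FLuc read after 10 min, then Stop&Glo and NLuc read after 10 min.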
HTT-AS act: HTT-AS promoter activation; HEK293 HTT-AS promoter firefly luciferase reporter, 24 h; response scale: percent change from vehicle, -100% = no light; Potency, µM (titrated, usually from 57.5 µM), usual class: activators; actives 0.24% (n = 48,000); note: nearly all actives have a fitted effect of over 55% in size
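HEK293 cells carrying firefly luciferase reporters were seeded at 2,500 per well in Opti-MEM and cultured for 24 h. They were then treated with compounds at up to 57.5 uM final for 24 h at 37 degrees C before Dual-Glo luminescence readout.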
pS6 MEF inh: inhibitors of mTORC1 signaling in Tsc2-/- p53-/- MEF cells | Potency, µM (top dose mostly 38.3 µM), hits mostly inhibitors | actives 0.78% (n = 44,000) | Tsc2-/- p53-/- MEF, phospho-rpS6 immunofluorescence/PI, 24 h; note: nearly all actives have a fitted effect of over 50% in size
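Tsc2-/-, p53-/- mouse embryonic fibroblasts (empty-vector line) exposed to compound 24 hrs at 37 C, fixed, immunostained for phospho-rpS6 and counterstained with propidium iodide. Acumen laser scanning gives % positive cells from Alexa 488/PI ratio, thresholded using 7.5 nM rapamycin; PI count gives viability.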
S16 F2sN tox: toxic to S16 Pmp22-F2sN Schwann cells; Potency, µM (highest dose often 57.5 µM), usual class: cytotoxic; AID 1508642; S16 Pmp22-F2sN Schwann cells (luciferase reporters placed in the Pmp22 gene) viability, CellTiter-Glo, 24 h; actives 0.48% (n = 43,000); note: nearly all actives have a fitted effect of over 65% in size
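S16 Schwann cells carrying the Pmp22-F2sN reporter, seeded in 1536-well format, were exposed to library compounds for 24 h at 37C. Viability was read as CellTiter-Glo luminescence after 15 min at room temperature.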
HTT prom inh: inhibits huntingtin promoter activity; HEK293 HTT promoter firefly luciferase reporter, 24 h; Potency, µM (doses to about 57.5 µM), most hits filed as inhibitors; actives 0.93% (n = 48,000); AID 1508623; note: nearly all actives have a fitted effect of over 50% in size
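HEK293 luciferase promoter-reporter cells (2,500/well) plated 24 h, then compounds added at up to 57.5 uM final for 24 h at 37 °C. Firefly luminescence by Dual-Glo, normalized to vehicle (0%) and zero RLU (-100%).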
Numbers stand for hits; - = inactive; ? = inconclusive; . = no result given; ! = not active in a repeat. Only some compounds are listed: those with a hit (about 3.6% of all), similar ones and a draw of the others. Unless noted, calls come from the whole dose curve; as a rule, active = well fitted curve in the direction sought with a large enough effect; inconclusive = small, poorly fitted or top-dose-only effect, or another doubt; inactive = no such curve, though single readings can be large; an effect the other way counts as inactive or inconclusive.

SMILES | PMP22 txn | HTT-AS act | pS6 MEF inh | S16 F2sN tox | HTT prom inh
Clc1ccc2ncc(-c3cccc(NC4CNC4)n3)n2c1 | . | - | . | . | -
COc1cccc2c1C(=O)c1c(O)c3c(c(O)c1C2=O)C[C@@](O)(C(=O)CO)C[C@H]3O[C@H]1C[C@H](N)[C@H](O)[C@H](C)O1 | . | - | . | . | ?
COc1ccc2[nH]cc(CCN=C(NC(=O)c3ccccc3OC)Nc3nc(C)cc(C)n3)c2c1 | 13.9µM | - | - | ? | ?
OC1(c2ccccc2)CCNCC1 | . | - | . | . | -
Cc1ccccc1C(=O)Nc1sc2c(c1C(=O)O)CCC(C(C)(C)C)C2 (stereo not drawn) | - | - | - | - | 2.82µM
COc1ccc(OC)c(NC(=O)c2nc(S(=O)(=O)Cc3ccc(F)cc3)ncc2Cl)c1 | ? | - | 2.9µM | 4.5µM | ?
C[C@H](NC(=O)Cc1cc(F)cc(F)c1)C(=O)N[C@@H]1C(=O)N(C)c2ccccc2-c2ccccc21 | . | - | . | . | -
Cc1ccc(NC(=O)CSc2nccn2Cc2ccco2)cc1Cl | ? | 13µM | - | - | -
CCCS(=O)(=O)c1c(S(=O)(=O)CCC)c2cc(C(C)(C)C)ccn2c1C(=O)c1ccc(OC)c(OC)c1 | - | - | ? | - | -
Cc1ccc(C)c(NC(=O)Cn2nnc(C(=O)NCc3ccccc3Cl)c2N)c1 | ? | - | - | 14.1µM | ?
CC(C)n1cnc2c(NCCc3ccc(O)cc3)nc(-c3csc4ccccc34)nc21 | . | - | . | . | ?
Cc1ccc(NC(=O)Cn2cc(C(=O)C3CCCCC3)c3ccccc32)c(C)c1 | ? | - | - | - | ?
O=C(NC1CCN(Cc2ccccc2)CC1)c1ccc(Cn2c(=O)c3ccccc3n(Cc3ccc(F)cc3)c2=O)cc1 | ? | - | 3.29µM | ? | -
COc1cc(OC)cc(-c2nc(-c3cccc(C)c3)no2)c1 | - | 11µM | - | - | -
NC(=O)c1ncn([C@@H]2O[C@H](CO)[C@@H](O)[C@@H]2O)c1N | . | - | . | . | -
C[C@@]1(C(=O)Nc2ccc(F)nc2)CCCN1c1nc(Nc2cc(C3CC3)[nH]n2)c2cccn2n1 | . | - | . | . | ?
CCCCOCc1cc(CN2CCN(c3cccc(Cl)c3)CC2)c(O)c2ncccc12 | 2.67µM | - | ? | ? | ?
CCCCN(CCCNC(=O)c1cc(Nc2cccc(SC)c2)nc2ccccc12)Cc1ccccc1 | ? | - | 16.5µM | ? | ?
Cn1cc(-c2cnn3c(N)c(Br)c([C@H]4CCCNC4)nc23)cn1 | . | - | . | . | ?
CCCCOc1cccc(C(=O)N(Cc2ccc(C)o2)c2ccccn2)c1 | ? | - | - | - | 28µM
CC(=O)Nc1ccc(NC(=O)c2nc(S(=O)(=O)Cc3ccc(F)cc3)ncc2Cl)cc1 | 1.9µM | - | 5.2µM | 3.5µM | ?
O=C(Nc1ccc(Br)cc1)c1ccc(Cl)c(S(=O)(=O)N2CCCCCC2)c1 | ? | - | - | - | ?
CCOC(=O)c1cnc2ccc(Cl)cc2c1Nc1ccc(N2CCOCC2)cc1 | ? | - | - | ? | -
Cc1ccc(C(=O)Nc2ccc3c(c2)N(C)C(=O)c2ccccc2S3)cc1F | ? | - | - | ? | 13µM
CCNC(=O)c1noc(-c2cc(C(C)C)c(O)cc2O)c1-c1ccc(CN2CCOCC2)cc1 | . | - | . | . | ?
SMILES | PMP22 txn | HTT-AS act | pS6 MEF inh | S16 F2sN tox | HTT prom inh
CNC(=O)c1ccc2c(c1)N=C(C)c1cc(C)ccc1S2 | - | - | - | - | -
Oc1c(C(Nc2ccccn2)c2ccccc2F)ccc2cccnc12 (stereo not drawn) | ? | - | ? | 2µM | ?
CO[C@H]1C[C@@H]2CC[C@@H](C)[C@@](O)(O2)C(=O)C(=O)N2CCCC[C@@H]2C(=O)O[C@H]([C@H](C)C[C@@H]2CC[C@H](OC(=O)C(C)(CO)CO)[C@H](OC)C2)CC(=O)[C@H](C)C=C(C)[C@@H](O)[C@@H](OC)C(=O)[C@H](C)C[C@H](C)C=CC=CC=C1C | . | - | . | . | -
CC(C)(CC(=O)NCc1ccc(Cl)cc1Cl)CC1=NS(=O)(=O)c2ccccc2N1 | ? | - | - | ? | 20µM
O=c1[nH]c(=O)n([C@H]2O[C@H](CO)[C@@H](O)[C@@H]2O)cc1/C=C\Br | . | - | . | . | -
COc1ccccc1NC(=O)c1nc(SCc2ccc(F)cc2)ncc1Cl | - | - | - | - | -
COc1cc2nccc(Oc3ccc(NC(=O)Nc4cc(C)on4)c(Cl)c3)c2cc1OC | . | - | . | . | ?
Cc1nc(-c2ccc(OCC(C)C)c(C#N)c2)sc1C(=O)O | . | - | . | . | 5.01µM!
CCc1ccc(NC(=O)c2cc(=O)c3ccc(C)c(C)c3o2)cc1 | 16.3µM | - | ? | ? | ?
COc1ccc(N2CCN(C(=O)c3ccc(Nc4nc5ccccc5n5nnnc45)cc3)CC2)cc1 | ? | - | - | ? | -
CCOc1ccc(-c2nnc(SCC(=O)NCc3ccc(C)cc3)nc2-c2ccc(OCC)c(OC)c2)cc1OC | - | - | - | - | -
CN1C(=O)c2ccccc2Sc2ccc(NC(=O)N3CCN(c4ccc(F)cc4)CC3)cc21 | ? | - | - | - | 28µM
CCOC(=O)c1ccc(N2C(=O)c3n[nH]c(-c4cccs4)c3C2c2cccc(F)c2)cc1 (stereo not drawn) | ? | - | 18µM | - | ?
Cc1nc(-c2cccc(NC(=O)Nc3ccc([N+](=O)[O-])cc3)c2)no1 | ? | - | ? | 28.2µM | ?
Cc1ccc(NC(=O)c2nc(S(=O)(=O)Cc3ccc(F)cc3)ncc2Cl)cc1C | 7.3µM | - | ? | 10µM | ?
CCCCCNC(=O)c1cc2c(=O)n3ccccc3nc2n1C | - | 2µM | - | - | -
CCCOc1ccc(C(=O)Nc2ccc(NC(=O)c3ccccc3)c(C)c2)cc1 | ? | - | 13.1µM | - | -
COc1cc2c(cc1OC)C(COc1ccc3c(C)cc(=O)oc3c1)N(C(=O)c1ccc(C)c(C)c1)CC2 (stereo not drawn) | ? | - | ? | - | -
Cc1ccc(CS(=O)(=O)c2ncc(Cl)c(C(=O)Nc3nc4ccc(C)cc4s3)n2)cc1 | 6.5µM | - | - | 20µM | ?
COc1ccc(Nc2cc(C)nc(-n3nc(C)cc3C)n2)cc1Cl | 5.53µM | - | ? | ? | 12.6µM
O=C(c1cncc(Br)c1)N1CCC(N2CCCC2)CC1 | . | - | . | . | -
CC(C=CC1=C(C)CCCC1(C)C)=CC=CC(C)=CC(=O)O | . | - | . | . | ?
COc1cc(C2CC(=O)c3c([nH]c(C(=O)OC4CCCCC4)c3C)C2)cc(OC)c1OC (stereo not drawn) | 17.9µM | - | ? | ? | ?
Cc1cccc(NC(=O)Cn2cc(C(=O)C3CCCCC3)c3ccccc32)c1C | 10µM | - | - | ? | ?
CCC(=C(c1ccc(O)cc1)c1ccc(OCCNC)cc1)c1ccccc1 | . | - | . | . | ?
Cc1ccc2nc(-c3ccc(C)c(NC(=O)CSc4ccc(Cl)cc4)c3)oc2c1 | - | 6.31µM | - | - | -
